Assay [1] can be described thus: reducers of endogenous Her2 protein level, primary screen, SKBR3 breast tumor cells, AlphaScreen, ATP viability (AID 461;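 active = Her2 level under about 52% in both replicate screens, with viability over 70% of control, limit read from the data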;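 as to Her2 level: lower value means less Her2 protein in the cells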;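 as to viability: percent of carrier control wells set as 100% viability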). The following applies: 18-24 h, measured here: SKBR3 viability, ATP luminescence, at 10 µM.
In assay [2] the target is Receptor tyrosine-protein kinase erbB-2 (Homo sapiens) (UniProt P04626). Described as above. The following applies: 18-24 h, at 10 µM, stronger effect = lower value.
Receptor tyrosine-protein kinase erbB-2 (Homo sapiens), sequence (P04626 whole entry, looked up): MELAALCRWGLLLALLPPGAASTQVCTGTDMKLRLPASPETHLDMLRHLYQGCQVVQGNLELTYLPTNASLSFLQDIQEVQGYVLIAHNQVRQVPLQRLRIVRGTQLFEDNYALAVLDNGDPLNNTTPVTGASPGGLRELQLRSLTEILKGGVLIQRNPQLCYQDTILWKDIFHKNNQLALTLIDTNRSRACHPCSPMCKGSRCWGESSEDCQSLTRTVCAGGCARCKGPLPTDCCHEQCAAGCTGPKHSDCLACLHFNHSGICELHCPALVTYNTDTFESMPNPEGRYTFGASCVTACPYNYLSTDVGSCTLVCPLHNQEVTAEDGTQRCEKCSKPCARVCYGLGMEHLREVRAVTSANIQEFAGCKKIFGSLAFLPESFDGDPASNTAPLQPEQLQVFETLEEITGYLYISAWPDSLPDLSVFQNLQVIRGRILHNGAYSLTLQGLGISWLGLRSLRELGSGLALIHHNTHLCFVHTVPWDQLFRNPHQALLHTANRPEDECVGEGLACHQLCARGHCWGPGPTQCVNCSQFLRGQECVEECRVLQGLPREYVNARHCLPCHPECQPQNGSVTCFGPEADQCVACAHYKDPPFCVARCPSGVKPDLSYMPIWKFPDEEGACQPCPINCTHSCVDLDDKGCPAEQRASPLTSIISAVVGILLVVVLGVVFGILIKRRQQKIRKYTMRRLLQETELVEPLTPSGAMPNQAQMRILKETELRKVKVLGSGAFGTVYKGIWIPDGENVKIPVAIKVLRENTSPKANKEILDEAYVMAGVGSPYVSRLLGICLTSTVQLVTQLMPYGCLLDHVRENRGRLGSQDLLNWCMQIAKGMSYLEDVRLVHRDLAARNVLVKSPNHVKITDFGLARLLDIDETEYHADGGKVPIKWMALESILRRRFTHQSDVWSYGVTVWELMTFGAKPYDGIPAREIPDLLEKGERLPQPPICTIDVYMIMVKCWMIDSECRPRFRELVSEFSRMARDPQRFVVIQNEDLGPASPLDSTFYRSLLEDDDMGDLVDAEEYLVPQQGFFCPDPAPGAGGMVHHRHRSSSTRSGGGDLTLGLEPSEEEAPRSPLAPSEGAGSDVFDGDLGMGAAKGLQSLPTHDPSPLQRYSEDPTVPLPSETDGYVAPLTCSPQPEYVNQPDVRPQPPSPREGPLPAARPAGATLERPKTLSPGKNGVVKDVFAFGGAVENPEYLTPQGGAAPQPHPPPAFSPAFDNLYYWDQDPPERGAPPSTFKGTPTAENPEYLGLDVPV
Assay [3] can be described thus: SK-BR-3 cell growth inhibitors, pilot screen, 24 h, human (AID 572;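 active = viability at or below 10% of carrier control in both of two separate runs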;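 also: compound exposure lasted between 18 and 24 h rather than exactly 24 h; 100% = carrier-treated control wells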). The following applies: SK-BR-3 viability, CellTiter-Glo luminescence, at 10 µM, stronger effect = lower value.
Assay [4] in a line: HUVEC growth inhibition – cell-based, human, primary screen (AID 575;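 active = viability at or below 30% in both replicate assays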;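 also: 100% = median of untreated cell wells with 0.1% DMSO on each plate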). To be noted: HUVEC proliferation, CellTiter-Glo luminescence, 72 h; at 10 µM; stronger effect = lower value.
Assay [5] in a line: growth inhibitors of H69AR lung tumor, primary screen, human, duplicate replicates (AID 580;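 active = viability at or under a set limit in both replicates, limit being median viability minus 3 SD, cut at about 48% in these data, passing the limit was not always enough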;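 also: 100% = mean luminescence of untreated wells and 0% = no signal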). The following applies: H69AR lung tumor cells viability, ATP luminescence, 72 h; at 10 µM; stronger effect = lower value.
A short description of assay [6]: reversal of MRP1-mediated doxorubicin resistance, pilot screen, H69AR cells, doxorubicin co-treatment (AID 601;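 active = viability loss from added drug above about 55%, and viability with drug at most 40%, in both replicates, limit read from the data, passing the limit was not always enough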). The following applies: CellTiter-Glo, 72 h, at 10 µM; for differential viability (reversal): stronger effect = higher value.
A short description of assay [7]: 384-well plate pilot, post-Golgi transport modulator project, inhibition of yeast transport mutant growth (AID 636; in the data active = inhibition above about 31%). To be noted: absorbance 615 nm, about 18 h, stronger effect = higher value.
Assay [8] in a line: growth suppression of yeast trafficking mutant, preliminary HTS, modulators of trafficking downstream of Golgi apparatus project, 1536-format plate, OD 615 nm (AID 637). The following applies: yeast transport mutant growth, absorbance 615 nm, 18 h; stronger effect = higher value.
Assay [9] in a line: OD615 S. cerevisiae growth inhibition, permissive medium, pilot counter-assay, permissive growth control for S. cerevisiae lifespan shortening project (AID 705;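 active = growth inhibition above 25% in both replicates, a cutoff set 3 SD above the mean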). To be noted: OD615, 24 h, at 10 µM, stronger effect = higher value.
A short description of assay [10]: Restrictive medium S. cerevisiae growth inhibition, OD615, pilot screen of yeast lifespan reduction project, restrictive growth control (AID 706;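 active = growth inhibition above a set limit, 3 SD over mean compound inhibition, in both replicates, cut at about 43% in these data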;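 also: modified DeaD lifespan yeast strain shifted to restrictive glucose medium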). To be noted: OD615, 48 h, at 10 µM, stronger effect = higher value.
Assay [11] can be described thus: viability gain of MRP-1-high H69AR cells under doxorubicin, pilot screen, MRP-1 activator project, CellTiter-Glo, duplicate (AID 807;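 active = viability increase at or above a cutoff of the median across tested compounds plus 3 SD, cut at about 8.5% in these data, passing the limit was not always enough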;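 also: compound pretreatment 18-22 h then 72 h combined with doxorubicin; 0% = doxorubicin alone and 100% = vehicle without doxorubicin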). The following applies: H69AR viability with doxorubicin, CellTiter-Glo luminescence; at 10 µM; stronger effect = higher value.
A short description of assay [12]: growth suppression of beta-catenin knockout HCT116, pilot screen, human colon tumor cells (AID 823;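 active = cell viability at or below a set limit in both duplicate runs, the limit being the all-compound median minus 4 SD, cut at about 23% in these data, passing the limit was not always enough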;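 also: 0% = wells killed by 20 µM Hyamine and 100% = untreated DMSO cell wells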). The following applies: CellTiter-Glo, 60 h, at 10 µM, stronger effect = lower value.
A short description of assay [13]: growth suppression of PTEN-deleted HCT116, pilot screen, cell-based, HCT116 clonal line, CellTiter-Glo (AID 824;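 active = viability at or below 27.92% in each of two runs, the all-compound median minus 4 SD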;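 also: 0% = 20 µM Hyamine control and 100% = vehicle cell control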). To be noted: 60 h, at 10 µM, stronger effect = lower value.
A short description of assay [14]: inhibitors of the yeast RAM network, pilot screen, dse1pr::URA3 reporter, 5-FOA selection (AID 869;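 active = inhibition over a set limit, the all-compound mean plus 3 SD, in both replicate runs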;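 also: 0% = DMSO wells with no growth and 100% = 10 µM 1-NA-PP1 with full growth; RAM network block rescues cells from 5-FOA so hits raise OD615 growth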). To be noted: S. cerevisiae dse1pr::URA3 5-FOA growth, OD615, 2 d; at 10 µM; stronger effect = higher value; strain carries analog-sensitive mutant Cbk1 kinase.
The nature of assay [15]: RAM signaling pathway blockade in yeast – S. cerevisiae, Pdr1DBD-CYC8 efflux-inhibited sensitized strain, primary screen (AID 1298;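 active = RAM network inhibition above 8.4% in each of two replicates, 3 SD over the compound average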;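 also: 0% = DMSO untreated cells without growth and 100% = 10 µM 1-NA-PP1 full growth; higher means more yeast growth rescued from 5-FOA killing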). The following applies: S. cerevisiae cbk1-as DSE1-URA3 strain, 5-FOA growth OD615, 2 d; at 50 µM; stronger effect = higher value.
Where [16] appears, read: H69AR cells + 2 uM doxorubicin, measured here: viability with 2 uM doxorubicin, stronger effect = lower value.
The mark [17] stands for this setting: H69AR cells, compound alone cytotoxicity.

Results filed as inconclusive are left out. Active and inactive are the calls of the source. Rule as the data show it, unless noted: active = inhibition above about 30%; inactive = the rest.

10 compounds from PubChem BioAssay can be followed below.

`O=C(c1ccc(CNc2c(N3CCCC3)c(=O)c2=O)cc1)N1CCc2ccccc2C1`: the viability in assay [1] was 90.5%; in [3] it was 90.5% (inactive); in assay [4], 104% (inactive); in assay [5] it was 95.3% (inactive); in assay [6] (setting [16]) it was 92.6%; in assay [6] (setting [17]), 95.3%. For the same compound, the figures for the viability in [12] and in assay [13] were 92.6% (inactive) and 91% (inactive), respectively. In addition, the Her2 level in assay [2] was 100% (inactive). In addition, the differential viability (reversal) in [6] (H69AR cells + 2 uM doxorubicin) was 2.69% (inactive). Besides, the inhibition in assay [7] was 3.59% (inactive); in assay [8] it was 6.67% (inactive); in [14], 0.36% (inactive). For the same compound, the growth inhibition in [9] is -4% (inactive); in [10], -0.375% (inactive). For the same compound, the viability increase in assay [11] is -0.78% (inactive). In addition, in assay [15], the RAM network inhibition is 0.72% (inactive).

Regarding `CCn1cc(C(=O)N2CCOCC2)c(=O)c2cc(S(=O)(=O)N(C)C3CCCCC3)ccc21`, the viability was 84% in assay [1]; 84% (inactive) in assay [3]; 108% (inactive) in assay [4]; 106% (inactive) in [5]; 86.7% in [6] (setting [16]); 106% in [6] (setting [17]). The viability in assay [12] is 100% (inactive); in assay [13], 95.8% (inactive). Further, the Her2 level in assay [2] is 89% (inactive). The differential viability (reversal) in assay [6] (H69AR cells + 2 uM doxorubicin) was 19.7% (inactive). The inhibition in [7] was 0.26% (inactive); in assay [8] it was 0.5% (inactive); in assay [14], 0.85% (inactive). The growth inhibition in assay [9] is -13.6% (inactive); in assay [10], -19.3% (inactive). Besides, the viability increase in [11] was -1.73% (inactive). Also, in assay [15], the RAM network inhibition was 2.09% (inactive).

For the compound `Cc1ccc(C(=O)NC(Cc2c[nH]c3ccccc23)C(=O)O)o1` (stereo not given), the viability in assay [1] is 95.5%; in assay [3], 95.5% (inactive); in assay [4], 87.3% (inactive); in assay [5] it was 88.9% (inactive); in assay [6] (setting [16]) it was 87.1%; in assay [6] (setting [17]) it was 88.9%. For the same compound, the viability in assay [12] was 96.2% (inactive); in [13], 96.4% (inactive). The Her2 level in [2] was 130% (inactive). The differential viability (reversal) in assay [6] (H69AR cells + 2 uM doxorubicin) is 1.82% (inactive). The inhibition is 1.95% (inactive) in assay [7], -5% (inactive) in assay [8] and 1.82% (inactive) in assay [14]. Further, the growth inhibition in [9] was 1.54% (inactive); in [10] it was -2.65% (inactive). Moreover, the viability increase in assay [11] is -3.09% (inactive). Moreover, the RAM network inhibition in assay [15] was 6.26% (inactive).

Take `Cc1cc2ncc(-c3ccc(Cl)cc3)c(N)n2n1`: the viability was 83% in assay [1]; 83% (inactive) in [3]; 69.6% (inactive) in assay [4]; 82.7% (inactive) in assay [5]; 83.1% in assay [6] (setting [16]); 82.7% in assay [6] (setting [17]). Moreover, the viability was 88% (inactive) in assay [12] and 85.4% (inactive) in assay [13]. For the same compound, the Her2 level in assay [2] is 114% (inactive). Besides, the differential viability (reversal) in assay [6] (H69AR cells + 2 uM doxorubicin) was -0.45% (inactive). For the same compound, the inhibition in assay [7] was -4.93% (inactive); in assay [8], -0.5% (inactive); in assay [14], 1.27% (inactive). For the same compound, the figures for the growth inhibition in assay [9] and in assay [10] were -12.6% (inactive) and -0.665% (inactive), respectively. Also, the viability increase in assay [11] is -4.85% (inactive). Besides, the RAM network inhibition in assay [15] is 1.2% (inactive).

In the case of `CCc1cccc(NC(=O)Cn2cc3c(n2)CCCC3)c1`, the viability in assay [1] is 105%; in assay [3], 105% (inactive); in [4], 89.8% (inactive); in assay [5], 94.8% (inactive); in assay [6] (setting [16]) it was 90.3%; in assay [6] (setting [17]), 94.8%. Besides, the viability in assay [12] was 96.6% (inactive); in [13], 97.2% (inactive). Also, in assay [2], the Her2 level is 95.5% (inactive). Moreover, the differential viability (reversal) in [6] (H69AR cells + 2 uM doxorubicin) was 4.52% (inactive). Also, the inhibition is -4.53% (inactive) in [7], -3.11% (inactive) in [8] and 1.69% (inactive) in assay [14]. Moreover, the growth inhibition in assay [9] is -17.8% (inactive); in assay [10], -2.27% (inactive). Further, the viability increase in [11] was -1.41% (inactive). In addition, in assay [15], the RAM network inhibition is 0.42% (inactive).

On to `CCOC(=O)C1CCCN(C(=O)c2cn(C)c(=O)c3cc(OC)c(OC)cc23)C1` (stereo not given), for which the viability is 96.5% in assay [1]; 96.5% (inactive) in assay [3]; 94.2% (inactive) in assay [4]; 91% (inactive) in [5]; 101% in assay [6] (setting [16]); 91% in [6] (setting [17]). The viability was 97% (inactive) in assay [12] and 90.7% (inactive) in [13]. Moreover, the Her2 level in assay [2] was 99.5% (inactive). Also, the differential viability (reversal) in assay [6] (H69AR cells + 2 uM doxorubicin) is -9.49% (inactive). The inhibition was -3.38% (inactive) in assay [7], 4.43% (inactive) in [8] and 1.17% (inactive) in [14]. In addition, the growth inhibition in assay [9] was -11.5% (inactive); in [10], -4.87% (inactive). For the same compound, the viability increase in assay [11] is -3.62% (inactive). In addition, in assay [15], the RAM network inhibition is 1.13% (inactive).

Regarding `CC(=O)c1c(OC(=O)c2ccco2)c2ccccc2n1C`, the viability was 91% in [1]; 91% (inactive) in [3]; 74.6% (inactive) in assay [4]; 75.3% (inactive) in assay [5]; 83.8% in assay [6] (setting [16]); 75.3% in assay [6] (setting [17]). Further, the figures for the viability in assay [12] and in assay [13] were 75.1% (inactive) and 91.3% (inactive), respectively. In addition, the Her2 level in [2] was 102% (inactive). Moreover, the differential viability (reversal) in [6] (H69AR cells + 2 uM doxorubicin) was -8.43% (inactive). For the same compound, the inhibition in [7] was -0.64% (inactive); in [8], -8.83% (inactive); in assay [14], 0.15% (inactive). Moreover, the growth inhibition was -14.2% (inactive) in assay [9] and -7.23% (inactive) in [10]. In addition, in assay [11], the viability increase is -4.82% (inactive). The RAM network inhibition in assay [15] was 1.13% (inactive).

Turning to `COc1ccc(C2CC(c3ccc(C)cc3)Nc3ncnn32)cc1` (stereo not given), the viability is 106% in assay [1]; 106% (inactive) in assay [3]; 105% (inactive) in assay [4]; 101% (inactive) in assay [5]; 86.1% in assay [6] (setting [16]); 101% in assay [6] (setting [17]). Also, the viability in assay [12] is 104% (inactive); in assay [13], 88.7% (inactive). The Her2 level in [2] is 96.5% (inactive). The differential viability (reversal) in assay [6] (H69AR cells + 2 uM doxorubicin) was 14.9% (inactive). The inhibition in assay [7] is -0.27% (inactive); in assay [8] it was 3.28% (inactive); in assay [14] it was 1.41% (inactive). The growth inhibition in [9] was 2% (inactive); in [10], 20% (inactive). Besides, the viability increase in assay [11] was -0.88% (inactive). Moreover, the RAM network inhibition in assay [15] is 0.05% (inactive).

Consider `COc1ccc(S(=O)(=O)Cc2ccc(C(=O)N3CCN(c4ccccc4)CC3)o2)cc1`, for which the viability was 72.5% in assay [1]; 72.5% (inactive) in assay [3]; 104% (inactive) in [4]; 84.4% (inactive) in assay [5]; 86.1% in assay [6] (setting [16]); 84.4% in assay [6] (setting [17]). In addition, the viability is 88.8% (inactive) in assay [12] and 89.3% (inactive) in [13]. The Her2 level in [2] was 115% (inactive). Also, the differential viability (reversal) in [6] (H69AR cells + 2 uM doxorubicin) is -1.7% (inactive). Moreover, the inhibition was -2.8% (inactive) in [7], -7.5% (inactive) in assay [8] and 0.76% (inactive) in [14]. Also, the results for the growth inhibition in [9] and in assay [10] were -11.7% (inactive) and -18.9% (inactive), respectively. For the same compound, the viability increase in assay [11] is -2.99% (inactive). In assay [15], the RAM network inhibition was 8.54% (inactive).

Regarding `Cc1ccc2cc(CCNC(=O)C(C)C)c(=O)[nH]c2c1C`, the viability was 87.5% in assay [1]; 87.5% (inactive) in [3]; 99.4% (inactive) in [4]; 99% (inactive) in [5]; 92.3% in [6] (setting [16]); 99% in assay [6] (setting [17]). The values for the viability in assay [12] and in assay [13] were 105% (inactive) and 99.1% (inactive), respectively. Further, the Her2 level in assay [2] is 102% (inactive). The differential viability (reversal) in assay [6] (H69AR cells + 2 uM doxorubicin) was 6.72% (inactive). Further, the figures for the inhibition in assay [7], in assay [8] and in [14] were -4.8% (inactive), -1% (inactive) and 1.52% (inactive), respectively. Also, the growth inhibition in assay [9] was -15.2% (inactive); in [10], -19.7% (inactive). For the same compound, the viability increase in [11] was -0.61% (inactive). Further, the RAM network inhibition in [15] was 6.36% (inactive).
